# In PubChem BioAssay (NCI):
# Compounds without any hit were thinned out: in the full panel of roughly 83,000, 20% have a hit.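 Single-concentration screen, 48 h exposure, 96-well plates. Endpoint: percent growth. Below 10 = active.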 Unmarked numbers belong to inactive results. Activity calls are given as the source filed them.
# System: SNB-19 CNS
# Assay: NCI-60 one-dose screen, 48 h (100 = growth as untreated, 0 = no growth, -100 = all killed)
# Conditions: 10 µM unless noted
row,Compound,growth [%]
1,CCc1ccc(-c2ccc(COc3ccc(CC4SC(=O)NC4=O)cc3)cc2)cc1 (stereo not given),87.1
2,Cn1cc(-c2noc(-c3cn(C)c4ncc(F)cc34)n2)c2ccccc21,81.2
3,Clc1ccc2nc(-c3ccc(-c4ccc(/C=N/NC5=NCCN5)cc4)s3)cn2c1,97.1
4,CC(C)CCSc1nc(N)nc2nc[nH]c12,93.3

# System: U251 CNS
# Assay: as above
# Conditions: 10 µM unless noted
row,Compound,growth
1,O=C(COc1cccc(/C=C2\Oc3ccccc3C2=O)c1)c1ccc([N+](=O)[O-])cc1,93.6%
2,CC[C@]12C=CCN3CC[C@@]4(c5ccc(OC)cc5N(C)[C@H]4[C@@](O)(C(=O)OC)[C@@H]1OC(=O)CCC(=O)N[C@H](Cc1c[nH]c4ccccc14)C(=O)OC)[C@@H]32,3.72% [100 µM] (active)
3,C=C(C)[C@@H]1CC[C@]2(C(N)=O)CC[C@]3(C)[C@H](CC[C@@H]4[C@@]5(C)C/C(=C/c6cccnc6)[C@H](O)C(C)(C)[C@@H]5CC[C@]43C)[C@@H]12,24.6% [100 µM]
4,CSc1nc2sc3cc(Cl)c(Cl)cc3n2c(=N)c1C#N,105%
5,COc1ccc(/C=C2\N=C(Nc3ccccc3)N(NC(=O)c3ccccn3)C2=O)cc1,95.8%
6,O=C(NCCCNC(=O)OCc1ccc2cccc(O)c2n1)OCc1ccc2cccc(O)c2n1,39.8%
7,COc1cc(C(=O)/C=C/c2c(-c3ccc(F)cc3)nc3sccn23)cc(OC)c1OC,5.59% (active)
8,CCCCCCCCCCCCNC(=S)N/N=C/c1ccccc1O,78.4%
9,CCCc1cc2cc(-n3nc(C)c4c3CC(C)(C)CC4=O)cc(NC3CCSCC3)c2c(=O)[nH]1,72.3%
10,COc1ccc(-c2cc(-c3ccc(OC)c(OC)c3)nc(SCCCCCC(=O)NO)n2)cc1,38.3%
11,CCC(C)[C@H](NC(=O)NC(=O)NC(=O)CI)C(=O)OC (stereo not given in full),93.2%
12,CCN(CC)c1ccc(/C=C/c2ccc3cc(C)ccc3[n+]2CC)cc1,9.59% (active)
13,N/C(=N\c1nc2ccccc2[nH]1)NC(=O)Cc1cccc2ccccc12,80.6%
14,CC1(C)CC[C@]2(C(N)=O)CC[C@]3(C)C(=CC[C@@H]4[C@@]5(C)C/C(=C/c6ccncc6)C(=O)C(C)(C)[C@@H]5CC[C@]43C)[C@@H]2C1,-81.1% [100 µM] (active)
15,Cc1ccc(C2=C/C(=C/c3ccc(Br)cc3)C(=O)N2CCc2ccc(S(N)(=O)=O)cc2)cc1,95.5%
16,Cc1ccc(NCCN2CCCCC2)c2c(=O)c3ccccc3sc12,21.1%

row,Compound,growth
1,CC1(C)CC(=O)c2c(ccc(C(=O)C[C@@H](N)CO)c2N)O1,7.09% (active)
2,CCCCC1COc2cccc3c2N1C=C/C3=C\C(=O)n1ccc2ccccc21 (stereo not given),76.5%
3,CC(C)CSc1ncnc2nc[nH]c12,103%
4,CC1(C)CC[C@]2(C(=O)O)CC[C@]3(C)C(=CC[C@@H]4[C@@]5(C)C/C(=C/c6cccnc6)[C@H](O)C(C)(C)[C@@H]5CC[C@]43C)[C@@H]2C1,-8.69% [100 µM] (active)
5,COc1ccc(C=C2c3ccccc3-c3ccccc32)cc1,34.8%
6,C#C[C@]1(O)CC[C@H]2[C@@H]3CC=C4c5nc(Nc6ccc(OC)cc6OC)sc5CC[C@]4(C)[C@H]3CC[C@@]21C,-2.51% (active)
7,CCOC(=O)c1nn(C2CCCCO2)c2ccc(NC(=O)CSc3nc4ccccc4c(=O)[nH]3)cc12 (stereo not given),97.2%
8,O=c1[nH]cnc2c1ccn2C1OC(CO)C(O)C1O (stereo not given),81.2%
9,CCOC(=O)C(=Cc1ccccc1[N+](=O)[O-])C(=O)OCC,23.4%
10,Cc1cc(C)c(S(=O)(=O)/N=c2/n(-c3ccccc3)nc3n2CCN3C2=NCCN2)c(C)c1,76.4%
11,COC(=O)c1cc2c(=O)[nH]cc3c2c(n1)CCC3,103%
12,Cn1cc(-c2noc(C(=O)c3cn(C)c4ncccc34)n2)c2ccccc21,89.2%
13,O=c1cc(-c2ccccc2)oc2cc(OCc3cn(Cc4ccc(F)cc4)nn3)cc(O)c12,-16.9% [100 µM] (active)
14,Cc1ccc(Cn2c(O)c(N=NC(=O)c3ccc(S(N)(=O)=O)cc3)c3ccccc32)cc1,97.8%
15,CC[C@]12C=CCN3CC[C@@]4(c5ccc(OC)cc5N(C)[C@H]4[C@@](O)(C(=O)OC)[C@@H]1OC(=O)CCC(=O)O[C@H]1CC[C@H]4[C@@H]5CCC6=CC(=O)CC[C@@H]6[C@H]5CC[C@]14C)[C@@H]32,10.8% [100 µM]
